Measurements published in PubChem BioAssay AID1159580 (chemical genetic matrix, 2015).
About 2,000 (36%) of roughly 5,500 compounds were called active. Not shown: some 18% with an inconclusive outcome. Cut-off read from the data, not from the text of the source: active = normalized growth mostly below about 0.91 (no sharp cut-off); inconclusive = no clear call, values can overlap the other calls; inactive = mostly above about 0.92. The list shows a part of the results.

Assay: chemical genetic growth profiling, strain panel (AID 1159580);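 note: tested at 20 µM; growth read once vehicle control cultures reached saturation at 30 °C; 1 = growth at the plate median or of vehicle wells; lower values mean less growth of the strain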
Conditions: S. cerevisiae deletion strains, growth OD
[1] = locus YAR019C, strain CDC15, hits give low values
[2] = locus YBL105C, strain PKC1, hits give low values
[3] = locus YBR135W, strain CKS1, hits give low values
[4] = locus YBR136W, strain MEC1, hits give low values
[5] = locus YBR160W, strain CDC28, hits give low values
[6] = locus YDL017W, strain CDC7, hits give low values
[7] = locus YDL028C, strain MPS1, hits give low values
[8] = locus YDL101C, strain DUN1, hits give low values
[9] = locus YDL108W, strain KIN28, hits give low values
[10] = locus YDL132W, strain cdc53, hits give low values
[11] = locus YDL214C, strain PRR2, hits give low values
[12] = locus YDR052C, strain DBF4, hits give low values
[13] = locus YDR054C, strain cdc34, hits give low values
[14] = locus YDR226W, strain ADK1, hits give low values
[15] = locus YDR477W, strain SNF1, hits give low values
[16] = locus YER123W, strain YCK3, hits give low values
[17] = locus YER133W, strain GLC7, hits give low values
[18] = locus YFL009W, strain cdc4, hits give low values
[19] = locus YFL029C, strain CAK1, hits give low values
[20] = locus YFR003C, strain YPI1, hits give low values
[21] = locus YFR019W, strain FAB1, hits give low values
[22] = locus YFR028C, strain CDC14, hits give low values
[23] = locus YGR040W, strain KSS1, hits give low values
[24] = locus YGR052W, strain FMP48, hits give low values
[25] = locus YGR092W, strain DBF2, hits give low values
[26] = locus YHR030C, strain SLT2, hits give low values
[27] = locus YHR079C, strain IRE1, hits give low values
[28] = locus YHR082C, strain KSP1, hits give low values
[29] = locus YHR205W, strain SCH9, hits give low values
[30] = locus YIL147C, strain SLN1, hits give low values
[31] = locus YJL095W, strain BCK1, hits give low values
[32] = locus YJL128C, strain PBS2, hits give low values
[33] = locus YJL157C, strain FAR1, hits give low values
[34] = locus YJR016C, strain ILV3, hits give low values
[35] = locus YJR066W, strain TOR1 (second series), hits give low values
[36] = locus YJR066W, strain TOR1, hits give low values
[37] = locus YKL048C, strain ELM1, hits give low values
[38] = locus YKL067W, strain YNK1, hits give low values
[39] = locus YKL101W, strain HSL1, hits give low values
[40] = locus YKL193C, strain SDS22, hits give low values
[41] = locus YKL203C, strain TOR2, hits give low values
[42] = locus YLR113W, strain HOG1, hits give low values
[43] = locus YLR133W, strain CKI1, hits give low values
[44] = locus YLR403W, strain SFP1, hits give low values
[45] = locus YML070W, strain DAK1, hits give low values
[46] = locus YMR001C, strain CDC5, hits give low values
[47] = locus YMR205C, strain PFK2 (second series), hits give low values
[48] = locus YMR277W, strain FCP1, hits give low values
[49] = locus YNL006W, strain LST8, hits give low values
[50] = locus YNL020C, strain ARK1, hits give low values
[51] = locus YNL161W, strain CBK1, hits give low values
[52] = locus YNL183C, strain NPR1, hits give low values
[53] = locus YNL207W, strain RIO2, hits give low values
[54] = locus YNL222W, strain SSU72, hits give low values
[55] = locus YNL307C, strain MCK1 (second series), hits give low values
[56] = locus YOL078W, strain AVO1, hits give low values
[57] = locus YOL136C, strain PFK27, hits give low values
[58] = locus YOR061W, strain CKA2, hits give low values
[59] = locus YOR119C, strain RIO1, hits give low values
[60] = locus YOR231W, strain MKK1, hits give low values
[61] = locus YOR329C, strain SCD5, hits give low values
[62] = locus YPL031C, strain PHO85, hits give low values
[63] = locus YPL153C, strain RAD53, hits give low values
[64] = locus YPL204W, strain HRR25, hits give low values
[65] = locus YPL209C, strain IPL1, hits give low values
[66] = locus YPL256C, strain CLN2, hits give low values
[67] = locus YPR025C, strain CCL1, hits give low values
[68] = locus YPR106W, strain ISR1, hits give low values
[69] = locus YPR111W, strain DBF20, hits give low values
[70] = strain NNK1, hits give low values
[71] = strain TSCII, hits give low values

Measured: normalized growth

O=S(=O)(Nc1ccccc1Sc1c(Cl)cncc1Cl)c1ccc(Cl)cc1
inactive: [1] 0.981 | [2] 0.987 | [3] 0.985 | [4] 0.987 | [5] 0.988 | [6] 0.986 | [7] 0.995 | [8] 0.973 | [9] 0.985 | [10] 0.974 | [11] 1 | [12] 0.984 | [13] 0.974 | [14] 0.985 | [15] 0.99 | [16] 1 | [17] 1 | [18] 0.98 | [19] 0.985 | [20] 0.98 | [21] 0.998 | [22] 0.986 | [23] 0.993 | [24] 1.07 | [25] 0.988 | [26] 1.13 | [27] 1 | [28] 1.27 | [29] 0.981 | [30] 0.988 | [31] 0.974 | [32] 0.916 | [33] 0.997 | [34] 0.974 | [35] 1 | [36] 1.26 | [37] 0.955 | [38] 0.978 | [39] 0.958 | [40] 0.977 | [41] 1.06 | [42] 0.995 | [43] 0.979 | [44] 1 | [45] 0.995 | [46] 0.984 | [47] 0.998 | [48] 0.978 | [49] 0.982 | [50] 0.978 | [51] 0.98 | [52] 0.961 | [53] 0.985 | [54] 0.994 | [55] 0.978 | [56] 0.96 | [57] 1 | [58] 0.991 | [59] 1.01 | [60] 0.998 | [61] 0.989 | [62] 0.995 | [63] 0.994 | [64] 1 | [65] 0.99 | [66] 0.97 | [67] 0.992 | [68] 0.968 | [69] 0.959 | [70] 0.963 | [71] 0.985

Cc1ccc(Sc2ncccc2NS(=O)(=O)c2ccc(Cl)cc2)cc1
inactive: [1] 0.933 | [2] 0.924 | [3] 0.935 | [4] 0.922 | [5] 0.934 | [6] 0.937 | [7] 0.932 | [8] 0.947 | [9] 0.919 | [10] 0.932 | [11] 0.852 | [12] 0.952 | [13] 0.922 | [14] 0.938 | [15] 0.881 | [16] 0.823 | [17] 0.855 | [18] 0.935 | [19] 0.931 | [20] 0.929 | [21] 0.923 | [22] 0.926 | [23] 0.858 | [24] 0.907 | [25] 0.826 | [27] 0.87 | [28] 0.845 | [29] 0.852 | [30] 0.917 | [31] 0.909 | [32] 0.88 | [33] 0.856 | [34] 0.919 | [35] 0.851 | [36] 0.882 | [37] 0.888 | [38] 0.894 | [39] 0.884 | [40] 0.932 | [41] 0.928 | [43] 0.894 | [44] 0.861 | [45] 0.849 | [46] 0.928 | [47] 0.888 | [48] 0.934 | [49] 0.947 | [50] 0.879 | [51] 0.929 | [52] 0.897 | [53] 0.924 | [54] 0.933 | [55] 0.885 | [56] 0.94 | [57] 0.854 | [58] 0.85 | [59] 0.912 | [60] 0.891 | [61] 0.929 | [62] 0.866 | [63] 0.863 | [64] 0.884 | [65] 0.934 | [67] 0.933 | [68] 0.925 | [69] 0.924 | [70] 0.92 | [71] 0.928
active: [26] 0.839 | [42] 0.809 | [66] 0.827
